This is an account of results in PubChem BioAssay AID463173 (ICCB-Longwood Screening Facility, Harvard Medical School, 2010).

Among all 52,000 compounds or so, about 1,700 (3.3%) were called active. Only a selection was taken, and actives are over-represented in it overall. Values without a mark were called inactive. No stated cut-off is given here; in the data, active means survival mostly below about 52% (no sharp cut-off); inactive means mostly above about 56%.

The assay concerns Wild type. The experiment in a line: growth inhibition of S. aureus wild type versus tarO mutant, primary screen, teichoic acid synthesis inhibitors, RN4220, OD600 (AID 463173). The settings on record: S. aureus RN4220 wild type/DeltatarO growth, OD600, 18 h, hits give low values, screened at 18.75 µg/mL (by protocol).
On to `CCn1ccc2cc(S(=O)(=O)N3CCCN(C(=O)NCC(=O)OC)CC3)ccc21`, for which the survival was 128%.
For `O=C(O)c1cc(-c2ccccc2)nn1Cc1ccccc1` the value was 68%.
As to `O=S(=O)(Nc1cccc(-c2ccc(N3CCCCCC3)nn2)c1)c1ccccc1`, the survival is 1% (active).
For `COc1ccc(C)cc1NC(=O)c1cc2c(s1)-c1ccccc1SC2` the value was 46%; for `Cc1ccc(N(C)S(=O)(=O)c2nnc(NC(=O)CC(C)C)s2)cc1`, 87%.
For `COc1cc(CNCCSc2nnnn2C)ccc1OCc1ccccc1C`, the survival was 68%.
Consider `O=C(COCc1cc(-c2cccs2)on1)Nc1ccc(OC(F)(F)F)cc1`, for which the survival is 124%.
With `CCOC(=O)c1cc(C(C)(C)C)oc1CN`, the survival was 95%.
The same measure for `Cc1ccc(-c2nc3sc(CCNS(=O)(=O)c4cc(F)ccc4F)c(C)n3n2)cc1`: -4% (active).
The same measure for `Cc1ccc(NC(=O)c2cnn3c(C(F)F)cc(-c4ccccc4)nc23)cc1F`: 86%.
In the case of `COc1ccc(-c2nc3ccccc3o2)cc1NC(=O)COc1ccc(C(C)(C)C)cc1`, the survival was 2% (active).
For `COc1ccc(CCNC(=O)c2ccc3c(c2)ncn3-c2ccc(C(C)C)cc2)cc1OC` the value was 80%.
The same measure for `Cc1ccc(NC(=O)c2ccc(Br)cc2)c(C(=O)c2ccccc2)c1`: -2% (active); for `Cc1ccc(CNC(=O)C(=O)Nc2c3c(nn2-c2ccccc2)CSC3)cc1`: 82%.
The same measure for `COc1ccc(CNS(=O)(=O)c2cnc(N)nc2)cc1`: -4% (active).
Consider `CCc1ccccc1NC(=O)CCn1nc(C)c2c(C)n(-c3ccccc3)nc2c1=O`, for which the survival was 88%.
The same measure for `Cn1c(-c2ccc3c(c2)OCO3)cnc1NCc1cc(Cl)ccc1O`: 112%; for `COC(=O)C1CCN(S(=O)(=O)c2cc3c4c(c2)C(C)C(=O)N4CCC3)CC1` (centres undefined): 125%; for `Cc1ccc(Cl)cc1N1CCN(C(=O)c2ccc(NC(=O)c3nsc4ccccc34)cc2)CC1`: 1% (active).
For `COc1ccc(-c2noc(-c3cccc(OC)c3OC)n2)cc1` the value was -3% (active); for `Cc1cc(C)c2c(-n3cccc3)c(C(=O)NCCc3ccc(Cl)cc3)sc2n1`, 118%; for `O=C(Nc1nnc(C(F)(F)F)s1)c1ccccc1`, 74%.
The same measure for `CN(C(=O)c1c[nH]c2ccc(S(=O)(=O)Nc3cccc(C(F)(F)F)c3)cc2c1=O)C1CCCCC1`: 71%.
For `Cc1ccc(-n2cnc3ccccc3c2=O)cc1C`, the survival was 89%.
For `CCOc1ccc(NC(=O)c2oc3ccccc3c2NC(=O)C2CCCCC2)cc1` the value was 84%; for `CCNC(=O)c1cnc2c(-c3ccccc3)c(C)nn2c1C`, 0% (active); for `Cc1cc(N2CCN(c3cccc(C(F)(F)F)c3)CC2)n2nc(-c3ccccc3)nc2n1`, 87%.
For `CCOC(=O)c1ccccc1NC(=O)COc1ccccc1-c1nnc(-c2ccccc2)o1` the value was 22%; for `CC1CCN(C(=O)Cn2c(=O)n(CC3CCC(C(=O)NC(C)C)CC3)c(=O)c3sccc32)CC1` (centres undefined), 78%.
The same measure for `COc1ccc(NC(=O)CCS(=O)(=O)c2nc(-c3cccs3)cc(C(F)(F)F)n2)cc1OC`: 100%.
On to `Cc1ccc(CCNC(=O)Cn2ncc3c([nH]c4ccc(C)cc43)c2=O)cc1`, for which the survival was 131%.
For `O=C(COc1ccccc1)Nc1c(C(=O)N2CCN(c3ccc(F)cc3)CC2)oc2ccccc12`, the survival is 74%.
The same measure for `Cc1ccc2nc(-c3ccc(C)s3)c(Nc3ccc4c(c3)OCCO4)n2c1`: 83%; for `COc1ccc(Cl)cc1NC(=O)Cn1nc(C(F)(F)F)c2c1CCCC2`: 9% (active); for `CC1=C(c2ccc(C(C)C)cc2)S(=O)(=O)N=C1N1CCC(C(=O)NCc2ccco2)CC1`: 63%.
`O=c1cc(-c2ccc(F)cc2)nc(SCc2nc(-c3ccccc3Cl)no2)[nH]1`: the survival is 121%.
Consider `CCN1C(=O)c2ccccc2S(=O)c2ccc(C(=O)N3CCN(c4ccccc4)CC3)cc21` (centres undefined), for which the survival was 83%.
The same measure for `Cc1ccc(Cl)cc1N1CCN(C(=O)C2CCN(Cc3nc(-c4ccc(Cl)cc4)oc3C)CC2)CC1`: -4% (active); for `COc1cc(NC(=O)CSc2nc3ncccc3o2)cc(OC)c1`: 57%.
The same measure for `COc1ccc(OCCn2c(C3CC(=O)N(c4ccc(F)cc4)C3)nc3ccccc32)cc1` (centres undefined): 84%.
The same measure for `CCCCOc1ccc(C2=NC(c3ccncc3)=Nc3ccc(Br)cc3N2)cc1`: -4% (active); for `Cn1c(=O)c(=O)n(C)c2cc(N3CCCC3)c(NC(=O)c3ccccc3Cl)cc21`: 86%; for `Cc1nc2ccc(S(=O)(=O)NC(C(=O)NCc3ccccc3Cl)C(C)C)cc2s1` (centres undefined): 85%.
For `COc1ccc(C)cc1NC(=O)CN1C(=O)CSc2ccc(S(=O)(=O)N3CCCC3)cc21`, the survival is 93%.
The same measure for `CC(C)(C)NC(=O)c1oc2ccccc2c1NC(=O)c1ccc(F)cc1`: 73%; for `COc1ccc(C(C)=O)cc1CSc1nc(NCc2ccccc2)c2ccccc2n1`: 85%.
The same measure for `CCn1c(SC)nnc1C1CCCN(C(=O)c2ccccc2-c2ccccc2)C1` (centres undefined): 120%.
Turning to `Cc1ccc(C(CC(=O)NCC2(c3ccccc3)CCCC2)c2ccccc2)c(O)c1` (centres undefined), the survival is 36%.
For `CC(=O)N1CCc2c(sc(NC(=O)CSc3ccccc3)c2-c2nc3ccccc3s2)C1` the value was 120%; for `CC(C)c1ccc(S(=O)(=O)c2nnn3c2nc(N2CCCC2)c2sccc23)cc1`, 89%; for `O=S(=O)(c1cccc(Cl)c1)c1nnn2c1nc(NCc1ccc3c(c1)OCO3)c1sccc12`, 80%.
The same measure for `Cc1cccc(NC(=O)C(=O)NCCc2csc(-c3ccc(F)cc3)n2)c1C`: 75%; for `COc1cccc(-c2cc(C(F)(F)F)nc(NCCc3ccc(OC)c(OC)c3)n2)c1`: 25%; for `Cc1cccc(OCC(=O)Nc2cccc(-c3nc4ccccc4s3)c2)c1`: 5% (active).
The same measure for `COc1ccc(Nc2nnc(-c3ccc(C)c(S(=O)(=O)NCCO)c3)c3ccccc23)cc1C(N)=O`: 70%; for `O=C1c2[nH]nc(-c3ccccc3O)c2C(c2ccccc2F)N1Cc1cccnc1` (centres undefined): 94%; for `COc1ccc(-c2cc(C(F)(F)F)nc(-n3nc(C(F)(F)F)cc3C)n2)cc1`: 50%.
Consider `CCCNC(=O)CCCN1C(=O)CCn2nc(-c3cccn3C)cc21`, for which the survival is 71%.
The same measure for `CCCC(=O)N1CCN(c2nc3c(OC)ccc(C)c3s2)CC1`: 14% (active); for `Cc1cc(C)n(-c2nnc(Nc3ccc(C(C)C)cc3)c3ccccc23)n1`: 74%; for `COc1ccc(C(=O)Nc2ccc(N3CCN(c4ccccc4)CC3)c(C(=O)O)c2)cc1`: 83%.
For `Cc1ccc(OC(=O)c2cc(-c3ccc(Cl)cc3)on2)c(C)c1` the value was 93%; for `COc1ccc(CN(C(=O)c2cc(=O)c3ccccc3o2)C2CCS(=O)(=O)C2)cc1OC` (centres undefined), 118%.
The same measure for `CCc1ccc(NCc2cc3cc4c(cc3n(CC(=O)Nc3ccc(C)cc3)c2=O)OCO4)cc1`: 113%; for `CCCCn1c2ccc(F)cc2c2nnc(SCCN3CCCCC3)nc21`: 139%.
As to `CC(Oc1ccccc1)C(=O)Nc1c(C(=O)Nc2cccc(F)c2)oc2ccccc12` (centres undefined), the survival was 57%.
The same measure for `CCC(=O)N1CCc2cc(S(=O)(=O)NCCC(=O)Nc3cc(C)ccc3OC)ccc21`: 117%.
For `Cc1ccc(C(=O)Nc2c(C(=O)NC(C)(C)C)oc3ccccc23)cc1` the value was 0% (active); for `CCN(CC)c1nc(-c2ccccc2)nc2ccccc12`, 108%.
The same measure for `CCOC(=O)Cn1cnc2c(cnn2-c2ccc(C)c(C)c2)c1=O`: 72%; for `CCOC(=O)/C(C#N)=C(\O)c1ccccc1`: 104%; for `Cc1ccc(C(C)C)c(OCC(=O)Nc2cccc(-c3nc4ncccc4o3)c2)c1`: 2% (active).
For the compound `COc1cccc(-c2cc(C(=O)NCc3ccccc3)no2)c1`, the survival was 85%.
The same measure for `CCCCN(CC)Cc1ccc(CNS(=O)(=O)c2cc3c(cc2Cl)NC(=O)CO3)o1`: -3% (active); for `CCC(Oc1ccccc1F)C(=O)N1CCC(c2nc3ccccc3s2)CC1` (centres undefined): -3% (active); for `Cc1cc(C)c(Cn2c3ccccc3c3cnn(CC(=O)N4CCCCC4)c(=O)c32)c(C)c1`: 125%.
For `COc1ccc(NC(=O)c2cc3c(=O)n(Cc4cccnc4)ccc3nc2C)cc1Cl` the value was 124%.
For `Cc1ccc(Cl)c2sc(N3CCN(C(=O)C4CC4)CC3)nc12` the value was 76%; for `Cc1ccc(Cn2c(C(C)NC(=O)c3ccccc3)nc3ccccc32)cc1` (centres undefined), 91%.
In the case of `CCOc1ccc(-c2nnc(SCC(=O)NCc3ccccc3Cl)o2)cc1`, the survival is 85%.
For `O=C(Nc1cc(C(F)(F)F)ccc1Cl)c1cc(S(=O)(=O)NCc2ccccc2)ccc1F` the value was 14% (active); for `CC(=O)Nc1ccc(C2Nc3c(C)cc(C)cc3-c3cc(C)nn32)cc1` (centres undefined), 141%; for `CCCS(=O)(=O)N1CCN(Cc2ccc(OC)c(OCC)c2)CC1`, 103%.
The same measure for `CCOc1ccc(CCNC(=O)c2cc3c(s2)-c2ccccc2OC3)cc1OCC`: 90%.
For `COc1cc(NS(=O)(=O)c2cc3c(cc2C)n(C)c(=O)c(=O)n3C)cc(OC)c1` the value was 54%.
On to `Cc1cccc(CSc2nnc3[nH]c(=O)cc(-c4ccccc4)n23)c1`, for which the survival was 80%.
For `COc1ccc2c(Sc3ccccc3)c(C(=O)NCCCN3CCCCC3)[nH]c2c1` the value was 73%; for `Cc1sc2c(c1C)c(=O)n(CCc1ccccc1)c(=O)n2Cc1ccc(F)cc1`, 50%.
For `O=C1N/C(=N\S(=O)(=O)Cc2ccccc2)S/C1=C\c1ccco1` the value was 106%.
